For 91 compounds, inhibition results are on record in PubChem BioAssay AID1422 (Emory University Molecular Libraries Screening Center, 2008).

SMILES strings stand for the structures. Where “and” joins values, the source holds several entries; their conditions need not be identical. Equal values may be shown once. The campaign covered roughly 260,000 compounds. About 1,300 (0.5%) were called active.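 The calls were made as follows: active = percent inhibition above 40 after rounding to a whole number; inactive = the rest.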 This excerpt belongs to a sample that is enriched for actives. A structure can be active in one record and inactive in another.

The inhibition is the relative decrease from the control value, in per cent.

The target in the test is Prostaglandin E2 receptor EP2 subtype (Homo sapiens) (UniProt P43116). Briefly: human EP2 receptor antagonists, primary screen, TR-FRET cAMP, C6 glioma cells (AID 1422).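 Also: rat C6 glioma host cells with rolipram phosphodiesterase inhibitor present; the protocol text gives 20 µM as final concentration.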 To be noted: C6 glioma cells expressing human EP2, cAMP TR-FRET; at 25 µM; stronger effect = higher value; cells stimulated with saturating PGE2. In general terms: In TR-FRET formats the signal depends on donor and acceptor labels being close together.
Prostaglandin E2 receptor EP2 subtype (Homo sapiens), sequence (P43116 whole entry, looked up): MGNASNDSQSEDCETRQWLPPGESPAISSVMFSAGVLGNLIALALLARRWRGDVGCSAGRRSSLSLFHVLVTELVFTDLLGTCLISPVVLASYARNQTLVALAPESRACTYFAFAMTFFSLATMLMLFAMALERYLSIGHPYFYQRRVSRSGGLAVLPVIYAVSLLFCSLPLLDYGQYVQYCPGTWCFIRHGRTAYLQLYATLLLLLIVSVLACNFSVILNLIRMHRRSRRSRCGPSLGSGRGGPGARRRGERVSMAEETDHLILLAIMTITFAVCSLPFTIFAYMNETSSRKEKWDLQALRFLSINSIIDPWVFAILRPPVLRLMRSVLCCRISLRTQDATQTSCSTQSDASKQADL
Consider `CCc1ccc2nc3sc(C(=O)Nc4nnc(CC)s4)c(N)c3cc2c1`, for which the inhibition was 90.2% (active) and 26.4% (inactive). Regarding `COc1ccccc1CSc1ncc(-c2ccc([N+](=O)[O-])cc2)[nH]1`, the inhibition was 85.8% (active). Take `O=C(Nc1ccccc1Cl)c1ccc2nsnc2c1`: the inhibition is 5.72% (inactive).

With `CC1CCN(C(=O)CN(C)S(=O)(=O)c2ccc(F)cc2)CC1`, the inhibition was 7.13% (inactive). Under `Cc1ccc2c(c1)C1CN(C)CCC1N2C(=S)Nc1ccc(OC(F)F)cc1` (stereo unspecified) stands 112% (active); under `Cc1[nH]nc2c1C(c1ccc(OCC(=O)N3CCCC3)cc1)C(C#N)=C(N)O2` (stereo unspecified), 10.8% (inactive). The value for `COc1ccccc1/C=N\Nc1cc(C)nc(-n2nc(C)cc2C)n1` was 3.92% (inactive). The value for `CCOc1ccc(NC(=S)N(CCO)Cc2cc3c(C)cc(C)cc3[nH]c2=O)cc1` was 6.48% (inactive).

`COc1ccc(N(Cc2cc3cc(OC)ccc3[nH]c2=O)S(C)(=O)=O)cc1`: the inhibition is 6.17% (inactive).

Consider `CC(NC(=O)Nc1ccccc1)C(c1cccs1)N1CCN(c2ccccc2)CC1` (stereo unspecified), for which the inhibition was 6.9% (inactive).

`CCN1CCN(CCNC(=O)c2ccc(/C=C3/Sc4ccccc4N(Cc4cccc(C)c4)C3=O)cc2)CC1`: the inhibition is 15.1% (inactive). Under `Cc1sc(NC(=O)Cn2c(=O)sc3ccccc32)c(C#N)c1C` stands 7.54% (inactive); under `CCc1cccc2cc3c(N)c(C(=O)Nc4cc(OC)ccc4OC)sc3nc12`, 5.34% (inactive); under `CCCN1C(=O)/C(=C/N(C(C)=O)c2ccccc2)SC1=S`, 12.5% (inactive).

Consider `Cc1nn(CCC(=O)NC2(c3ccccc3)CCCC2)c(C)c1C`, for which the inhibition was 7.61% (inactive).

On to `Cc1cccc2c(=O)c(C(=O)NN)c[nH]c12`, for which the inhibition is 5.35% (inactive).

In the case of `CC1CCc2c(sc3ncnc(SCc4cc(=O)[nH]c5ccccc45)c23)C1` (stereo unspecified), the inhibition was 13.1% (inactive). The value for `COc1cc(OC)c(OC)cc1/C=N/Nc1ncnc2c1[nH]c1ccc(C)cc12` was 5.82% (inactive); that for `C=CS(=O)c1sc(Cl)c(N2CCOCC2)c1[N+](=O)[O-]` (stereo unspecified) was 116% (active). For the compound `CCN1CCN(C(=O)c2sc3ccccc3c2Cl)CC1`, the inhibition was 9.4% (inactive). With `COc1ccc2[nH]c3cc4c(=O)c5cc(OC)ccc5[nH]c4cc3c(=O)c2c1`, the inhibition is 49.6% (active).

With `Cc1ccc2c(c1)C(O)CC1(CCN(CC(O)c3ccc(F)c(F)c3)CC1)O2` (stereo unspecified), the inhibition was 8.77% (inactive). Under `Cc1cc(NC(=O)COC(=O)COc2ccc(Cl)cc2C)c([N+](=O)[O-])cc1C` stands 5.32% (inactive); under `O=C1C=CC(=O)N1c1ccc(N2CCCCC2)cc1`, 106% (active); under `CCN1/C(=C/C(=S)Nc2ccccc2)Sc2ccccc21`, 11.8% (inactive).

For the compound `O=C(O)COc1c(Cl)cc(Cl)c2cccnc12`, the inhibition was 16.4% (inactive). Under `Cc1ccc(NC(=S)NC(=O)/C=C/c2ccc(Cl)cc2)cc1` stands 5.92% (inactive); under `Cc1cc2nc(-c3ccc(SCC(=O)N4CCCCC4C)nc3)[nH]c2cc1C` (stereo unspecified), 12.4% (inactive). For the compound `COc1cccc(/C=N/Nc2cc(C)nc(-c3ccccc3O)n2)c1O`, the inhibition is 39.9% (active). As to `Cc1cccc(NC(=S)N(Cc2cc3ccc(C)c(C)c3[nH]c2=O)CC2CCCO2)c1` (stereo unspecified), the inhibition is 8.93% (inactive). Turning to `COc1nc(C)c(CC(=O)NC2(c3cccc(F)c3)CCCC2)c(OC)n1`, the inhibition is 13.3% (inactive). Regarding `COc1ccc2c(c1)NC1(CCN(C(=O)c3ccc(Cl)nc3)CC1)c1cccn1-2`, the inhibition was 13% (inactive). Take `CC(Nc1nc(N2CCOCC2)nc2ccccc12)c1ccccc1` (stereo unspecified): the inhibition was 7.73% (inactive).

For `CC(=O)Nc1cccc([N+](=O)[O-])c1`, the inhibition is 3.91% (inactive). Under `COc1cc(C)c(CNC(=O)c2cccc(-n3cnnc3)c2)cc1C(C)C` stands 4.98% (inactive). Under `CCCc1nc2ccccc2n1CC(O)COc1ccc(F)cc1` (stereo unspecified) stands 10.9% (inactive); under `COc1ccc(OCCCC(=O)Nc2nc(-c3ccc(OC)cc3)cs2)cc1`, 12.9% (inactive); under `COc1ccc2c(c1)NC1(CCN(C(=O)c3cnsc3)CC1)c1cccn1-2`, 9.97% (inactive). `O=C(NC1CCCC1)C(c1ccccc1F)N(Cc1ccco1)C(=O)Cc1c[nH]c2ccccc12` (stereo unspecified): the inhibition is 11.9% (inactive). For `COc1ccc(C(c2nnnn2CC2CCCO2)N2CCN(C3CCCCC3)CC2)cc1` (stereo unspecified), the inhibition is 1.12% (inactive). Under `COc1ccc(Nc2ncnc3sc(-c4ccccc4)cc23)c(OC)c1` stands 15.7% (inactive). Turning to `COc1ccc(N(CC(=O)N2CCN(c3ccc(F)cc3)CC2)S(C)(=O)=O)cc1`, the inhibition was 6.08% (inactive). `CC1=CC(C)(C)N(C(=O)CSc2nnc(-c3ccccc3)o2)c2ccc(C)cc21`: the inhibition was 45.4% (active).

Turning to `COc1ccc(C(O)CN2CCC(O)(c3ccc4c(c3)OCO4)CC2)cc1` (stereo unspecified), the inhibition was 6.32% (inactive). The value for `Cc1ccc(-c2nc3ccccc3[nH]c2=O)cc1` was 12.3% (inactive); that for `O=c1c2ccc(Br)c3cccc(c32)c2nc3ccccc3n12` was 6.4% (inactive); that for `COc1ccc(NS(=O)(=O)c2ccc(NC(=O)C(C)(C(F)(F)F)C(F)(F)F)cc2)nn1` was 14.1% (inactive).

Regarding `O=C(CN1N=C(c2ccccc2)Cn2c(cc3sccc32)C1=O)NCC1CCCO1` (stereo unspecified), the inhibition is 4.16% (inactive). As to `C[C@H]1O[C@@H](CC(=O)O)Cc2c1c(O)c1c(O)cc(-c3cc(=O)c4c(=O)c5c(c(=O)c=4c3=O)C[C@H](CC(=O)O)O[C@@H]5C)c(O)c1c2O`, the inhibition was 41.5% (active). With `O=C(Nc1ccc2oc(-c3cccnc3)nc2c1)c1cccc2ccccc12`, the inhibition is 10.6% (inactive). As for `Cc1cc2cc3c(cc2n2c(SCC(=O)Nc4ccc(Cl)cc4)nnc12)OCCO3`, the inhibition was 19.1% (inactive). `CN(C)S(=O)(=O)c1ccc(S(=O)(=O)N2CCN(c3ccccc3F)CC2)cc1`: the inhibition is 15.4% (inactive). The value for `COc1cc(NC(=O)CSc2nnc3c(n2)[nH]c2ccccc23)cc(OC)c1` was 9.57% (inactive); that for `CC(C)OCCCNc1ncnc2c1[nH]c1ccc(F)cc12` was 46.2% (active); that for `O=C(CSc1nnc(-c2ccccc2)o1)N1CCOCC1` was 8.71% (inactive). The value for `C(=N/N1CCN(c2ccccc2)CC1)/c1cccs1` was 6.51% (inactive); that for `COc1ccccc1NC(=O)CSc1ncnc2sc3c(c12)CCC(C)C3` (stereo unspecified) was 15.3% (inactive). With `Nc1nc(SCc2ccc([N+](=O)[O-])cc2)c2ncn(C3OC(CO)C(O)C3O)c2n1` (stereo unspecified), the inhibition was 9.89% (inactive). Regarding `COCCn1c(N2CCCC2)nc2c1c(=O)n(C)c(=O)n2C`, the inhibition was 7.42% (inactive). In the case of `COC(=O)c1c(NC(=O)c2cccc(C)c2)sc(C(=O)Nc2cccc(OC)c2)c1C`, the inhibition is 7.04% (inactive). Consider `N#CCN1CCN(c2ncnc3sc4c(c23)CCCC4)CC1`, for which the inhibition was 12.8% (inactive).

Consider `CC(C)(C)c1cnnn1-c1ccc(S(N)(=O)=O)cc1`, for which the inhibition was 3.83% (inactive). The value for `Cc1nnc2sc(-c3ccc(NC(=O)c4ccc(Br)o4)cc3)nn12` was 15% (inactive). With `O=c1oc2ccccc2cc1-c1csc(Nc2cccc(O)c2)n1`, the inhibition was 117% (active). As for `Cc1ccc(C)c2nc(SCC(=O)Nc3ccccc3-c3ccccc3)c(C#N)cc12`, the inhibition is 13.9% (inactive). For the compound `C/C(N[O-])=C(\C)[N+]([O-])=[Co].CC(=N\[O-])/C(C)=N/[O-].[CH2-]CCN1CCOCC1.c1ccncc1`, the inhibition is 42.1% (active). Take `COc1ccc(CNC(=O)C2C3CCC4(CN(CCc5ccccc5)C(=O)C24)O3)cc1` (stereo unspecified): the inhibition was 8.25% (inactive). For the compound `CC(=O)Nc1ccc(S(=O)(=O)N2CC=C[C@@H]2C(=O)NCCc2ccccc2)cc1`, the inhibition is 8.27% (inactive). On to `COc1ccc(C(c2nnnn2C(C)(C)C)N2CCN(c3ccc(OC)cc3)CC2)cc1` (stereo unspecified), for which the inhibition was 10.7% (inactive). Under `O=C(O)c1nn(-c2ccc(Cl)cc2)c2c1C(=O)c1ccccc1C2=O` stands 42.4% (active); under `CCCc1[nH]nc2c1C(C1CC=CCC1)C(C#N)=C(N)O2` (stereo unspecified), 3.84% (inactive); under `C/C(=N/Nc1nc(-c2ccccc2)c(CC(=O)O)s1)c1ccccc1`, 11.6% (inactive). With `OC(CN1CCC(O)(c2cccc(C(F)(F)F)c2)CC1)c1ccccc1` (stereo unspecified), the inhibition is 5.58% (inactive). In the case of `C[N+]1(CCN=C=NC2CCCCC2)CCOCC1`, the inhibition is 42.8% (active). For the compound `O=C(O)Cc1sc(-c2ccccc2)nc1-c1cccs1`, the inhibition is 43% (active).

With `COC(=O)C(C)NC(=O)COc1ccc2ccccc2c1` (stereo unspecified), the inhibition was 8.28% (inactive).

As to `c1ccc2sc(NN=C3CCCC3)nc2c1`, the inhibition was 1.63% (inactive).

For the compound `COc1ccccc1CNS(=O)(=O)c1ccc(S(=O)(=O)N2CCC(C)CC2)cc1`, the inhibition is 4.43% (inactive).

As for `CC1CCN(c2nc3c(c(=O)[nH]2)CCN(Cc2ccc(C(F)(F)F)cc2)C3)CC1`, the inhibition was 6.96% (inactive). Regarding `COC(=O)c1c(NC(=O)Cc2cccs2)sc(C(=O)Nc2cccc(Cl)c2)c1C`, the inhibition is 8.6% (inactive).

`CCOc1ccc2nc(SCC(=O)Nc3ccc(OC)cc3)sc2c1`: the inhibition is 6.3% (inactive). As for `c1ccc(-c2cc3c(NCC4COc5ccccc5O4)ncnc3s2)cc1` (stereo unspecified), the inhibition was 99.7% (active).

As for `CC(C)(C)NC(=O)Cn1nnc(-c2ccc(N)cc2)n1`, the inhibition was 7.5% (inactive). Under `O=C(c1ccncc1)c1ccc([N+](=O)[O-])cc1` stands 8.78% (inactive); under `COc1cc(C=C2C(=O)OC3(CCCC3)OC2=O)ccc1OCc1ccccc1F`, 13.4% (inactive). For `CNc1ncnc2c1ncn2[C@@H]1O[C@H](CO)[C@H](O)C1O` (stereo partly specified), the inhibition was 13.5% (inactive). The value for `COC(=O)/C=C\C(=O)Nc1cccc([N+](=O)[O-])c1` was 113% (active); that for `O=C(NCc1ccccc1)C(=O)c1c[nH]c2ccccc12` was 12.1% (inactive). Under `CC(C)(C)C1=NN(CC(=O)NCCc2ccco2)C(=O)c2cc3ccccc3n2C1` stands 11.5% (inactive); under `CC(=O)Nc1ccc(-c2csc(NC(=O)Nc3ccccc3)n2)cc1`, 55% (active). Under `COC(=O)c1ccccc1NC(=O)CSc1nnnn1C` stands 9.91% (inactive) and 10.9% (inactive).
